Reference: the supplement of paper PMC12636033
± gives the standard deviation of the averaged measurements. Over roughly 33,000 sequences, “E-score (rank enrichment, -0.5 to 0.5)” has its median near -0.0028; the highest 2% begin near 0.23. The list comes from a sample in which the highest values are over-represented; it also holds similar and randomly drawn sequences.

System: 2Sb-muMax20 (muMax20 with two 1,3-bis(methyl)benzene Cys staples, A13C/A17C and Q88C/A92C, C-terminal Lys)
Test: PBM 8-mer E-score (E-score (rank enrichment, -0.5 to 0.5)); higher = stronger preferential binding
Protocol: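 Protein binding microarray (universal PBM chip covering all 10-mers in fixed probe flanks) with chemically synthesized human Max(13-93) bHLH-LZ analogs (not full-length Max) bearing noncanonical residues (hArg, Tha, Aib, Nle at 65) and aromatic Cys staples. Read-out per 8-mer (and its reverse complement): E-score (rank-based enrichment, -0.5 to 0.5) and Z-score of median probe intensity.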

Sequence | PBM 8-mer E-score
AAGCGCTC | -0.108 ± 0.037
GCATTATA | 0.14 ± 0.041
ATTGTGTC | 0.0993 ± 0.063
CCGGTGGA | -0.167 ± 0.015
GGAAGTAA | 0.262 ± 0.0039
CCAAGAAC | 0.098 ± 0.03
ATAAGGTC | 0.231 ± 0.014
CTCGCCAG | -0.193 ± 0.077
TCACGTAA | -0.031 ± 0.021
ATTCGTCC | 0.232 ± 0.032
CACATCGG | -0.0961 ± 0.052
GCACGCAA | -0.108 ± 0.043
ATCTCTGC | 0.124 ± 0.041
GAAGTTGC | -0.202 ± 0.021
ATATCGAT | 0.23 ± 0.013
ACGTGCAC | 0.281 ± 0.028
ACTTCATA | 0.0718 ± 0.0033
CCATTCCG | -0.0949 ± 0.02
ACTATAGT | 0.299 ± 0.039
GCACCCCA | 0.24 ± 0.031
CCTCATTC | 0.0874 ± 0.052
CATAAGTA | 0.163 ± 0.049
CTAAGTTA | 0.0294 ± 0.017
ACCCATAC | 0.119 ± 0.051
ATTAGTTG | 0.205 ± 0.022

Sequence | PBM 8-mer E-score
GGTGCCGA | -0.189 ± 0.027
ATGAATGG | 0.297 ± 0.033
ATTCATTG | 0.0825 ± 0.018
CGGCAAAG | -0.127 ± 0.016
GCACCCCC | -0.265 ± 0.028
CTATGCCA | 0.0722 ± 0.02
CGATATAG | 0.00229 ± 0.039
ATAGGCAA | 0.248 ± 0.061
CCAGGTGA | -0.197 ± 0.057
ATTTCAGG | -0.054 ± 0.037
GTGCCGCA | -0.0229 ± 0.078
GAACTATC | 0.0395 ± 0.014
TAAATATA | 0.238 ± 0.0035
GAATATTC | 0.166 ± 0.09
CTGTATGC | 0.0233 ± 0.062
AATATTAA | 0.335 ± 0.045
TATCATAA | 0.181 ± 0.012
AACATGCT | 0.0156 ± 0.11
GTTGGGGA | 0.166 ± 0.092
CAATAGAC | 0.109 ± 0.022
GGGGTTGA | 0.138 ± 0.03
ATTACAAC | 0.1 ± 0.033
GCTGTATA | 0.218 ± 0.05
AATAATAC | 0.0444 ± 0.028
CCCACTTC | 0.184 ± 0.051

Sequence | PBM 8-mer E-score
ATAAGCTG | 0.0487 ± 0.092
ATACAAGC | 0.284 ± 0.043
TCCACCCA | 0.0351 ± 0.068
GAAATTTC | 0.245 ± 0.17
TTATTAAA | 0.0933 ± 0.013
CACGAGAA | -0.0119 ± 0.064
TGAATCAA | 0.0626 ± 0.026
CAAAGCAA | 0.173 ± 0.058
GGTATATA | 0.235 ± 0.013
CATTTATA | 0.137 ± 0.013
AATTGAAC | -0.0329 ± 0.083
AACACGTG | 0.4538 ± 0.0037
GATCTCCC | 0.122 ± 0.056
GAATAAAA | 0.0229 ± 0.074
CCGCTGCC | -0.123 ± 0.029
CCGCCCGG | -0.235 ± 0.023
ACGGAGCA | 0.0531 ± 0.012
GAAATCAC | 0.0559 ± 0.039
CAGGCAAG | -0.0204 ± 0.051
AGTATATG | 0.153 ± 0.051
AGATGAAT | 0.17 ± 0.0036
AACGTACA | 0.0315 ± 0.031
ACCGTCCG | -0.254 ± 0.034
GTCTAGTA | 0.247 ± 0.051
AATGGTGG | 0.0724 ± 0.034

Sequence | PBM 8-mer E-score
CTGTAACA | -0.00643 ± 0.026
GACATGTA | 0.147 ± 0.021
AAGTATGT | 0.0914 ± 0.0063
ACCTGTCC | 0.0598 ± 0.062
AGTGGTAT | 0.0204 ± 0.062
GCATAGTA | 0.234 ± 0.05
CAGTTAAC | 0.0298 ± 0.036
CGTGGGCA | 0.00349 ± 0.003
GCCCTTGA | -0.0328 ± 0.041
AATATATT | 0.24 ± 0.054
AAACACAA | 0.153 ± 0.0061
ACTATACG | 0.156 ± 0.033
CTGTATTA | -0.0311 ± 0.058
CCCACTTA | 0.2675 ± 0.00044
ACTTAAGC | -0.134 ± 0.061
GACCAGAC | -0.231 ± 0.026
ACTACTGA | -0.123 ± 0.021
AGCAGCGA | -0.182 ± 0.0055
CCGAGAGG | -0.225 ± 0.049
AGTTAATC | 0.0432 ± 0.046
GGTATACA | 0.105 ± 0.011
GACGTATA | 0.0136 ± 0.0084
CAAACGGA | -0.0945 ± 0.0024
CCAACGCC | -0.0186 ± 0.026
ACAAAACC | 0.13 ± 0.14

Sequence | PBM 8-mer E-score
AAATAGGC | 0.0499 ± 0.12
CCTCCCCA | 0.346 ± 0.046
AACGTGTA | 0.0661 ± 0.014
ATTGAAGG | 6e-05 ± 0.019
AGGCGAGG | 0.0445 ± 0.00056
AGAACCAG | -0.11 ± 0.019
CAAGATAA | 0.253 ± 0.025
GATAGGGA | -0.111 ± 0.072
ATTGCATG | 0.13 ± 0.006
CCACCCCC | -0.0738 ± 0.041
ACAACAAA | 0.189 ± 0.045
ACGCTCTG | -0.0545 ± 0.0079
AAAGTTTC | -0.0128 ± 0.036
CCCCTTGA | 0.27 ± 0.0079
AAAAACAA | 0.158 ± 0.049
AATAAATA | 0.0902 ± 0.023
CCGACGGC | -0.2 ± 0.038
CATTCGTC | -0.00288 ± 0.012
CAAACAAA | 0.0981 ± 0.0047
CAACACGC | 0.161 ± 0.065
GTGATTAA | 0.234 ± 0.019
ATGCCATG | 0.026 ± 0.072
CCTATCGA | 0.15 ± 0.023
AGTGGGAG | -0.0115 ± 0.017
AAAGTTAT | 0.0271 ± 0.025

Sequence | PBM 8-mer E-score
AGTAGCAC | 0.0432 ± 0.033
GACATACA | 0.235 ± 0.0046
CACCATTA | -0.044 ± 0.042
CGCATGCA | 0.171 ± 0.028
AGCGCCTG | -0.212 ± 0.01
AACCACGC | -0.0289 ± 0.036
GCCACCGA | -0.191 ± 0.0059
AACCACGA | 0.068 ± 0.082
AGTGGGCC | -0.212 ± 0.019
ACCCATAT | 0.252 ± 0.051
AAGGTATT | 0.0792 ± 0.027
CATGATAA | 0.262 ± 0.004
ATATCCCC | 0.339 ± 0.025
AATAGCTC | 0.0405 ± 0.046
GATTAGAA | 0.00142 ± 0.015
CAGCACGC | -0.176 ± 0.048
AACGTGCA | 0.0984 ± 0.068
ACCCTCCA | 0.0708 ± 0.031
GCATATGA | 0.174 ± 0.045
ATATACTC | 0.173 ± 0.053
CATTGGGA | -0.021 ± 0.0046
ACCTCGAC | -0.178 ± 0.084
AATATACT | 0.0704 ± 0.03
TTCCCCAA | 0.32 ± 0.021
GCTACATA | -0.0387 ± 0.017

Sequence | PBM 8-mer E-score
TAGTATGA | 0.233 ± 0.017
CTAATCCA | 0.0132 ± 0.01
AACGAGAA | 0.238 ± 0.04
TACAGACA | 0.0665 ± 0.048
AATGAAGA | 0.0161 ± 0.012
ACGATGAG | 0.0498 ± 0.025
CTGGGATA | -0.0992 ± 0.038
AAATCTGG | -0.19725 ± 4.2e-05
CCCGCCCG | 0.116 ± 0.12
TGCCCCCA | 0.0887 ± 0.0026
ACCTGATC | -0.0825 ± 0.031
GATAATCA | 0.188 ± 0.037
CCACGTAG | -0.0491 ± 0.031
CGGGGTAG | 0.147 ± 0.071
ACAGATTA | -0.0104 ± 0.027
CACAACAA | 0.212 ± 0.0096
AATATTAT | 0.259 ± 0.0099
AAAACGTT | 0.189 ± 0.024
CAACATGA | 0.232 ± 0.044
ACCTATAA | 0.00571 ± 0.046
ATTTGTTA | 0.187 ± 0.0095
AATCCTGT | 0.0436 ± 0.00074
